Screens from PubChem.
This is a sample that favours compounds with a hit; in the whole collection about 8.8% have one here.
HT1080 IDH1KD tx: qHTS for induction of synthetic lethality in tumor cells producing 2HG: qHTS for the HT-1080-IDH1KD cell line. HT-1080 IDH1 knockdown viability, ATP luminescence, 48 h. Potency, µM (series often up to 46.1 µM), for the others: at the top dose activity, negative = toxicity, actives largely listed as cytotoxic. actives 2% (n = 360,000). AID 686971, 2013;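 note: potency is the fitted concentration of half-maximal effect; 0% = DMSO wells and -100% = cell-free medium wells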
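HT-1080-IDH1KD cells (IDH1 knocked down), 750/well in RPMI with 5% FBS, treated with compound 48 h at 37 degrees C. Viability by CellTiter-Glo luminescence, normalised to DMSO and no-cell wells; concentration-response curves classed.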
IL1B secr inh: qHTS for Inhibitors of Inflammasome Signaling: IL-1-beta AlphaLISA Primary Screen. actives 4.7% (n = 360,000). activity change, % at 57.5 µM. THP-1 LPS/ATP IL-1B secretion, AlphaLISA, 16 h; hits give low values; in the data active = activity change below about -50%; inconclusive = mostly about -30% to -49%
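Secreted IL-1B measured by AlphaLISA bead assay after 16 h compound exposure of THP-1 cells; compounds (final up to 57.5 uM) added 1 h before LPS (250 ng/mL) and ATP (1.25 mM) stimulation; lower signal means less secretion.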
HT1080-NT tox: qHTS for induction of synthetic lethality in tumor cells producing 2HG: qHTS for the HT-1080-NT fibrosarcoma cell line. HT-1080-NT fibrosarcoma viability, CellTiter-Glo ATP luminescence, 48 h. Potency, µM (top dose mostly 46.1 µM), for inactives: at the top dose activity, negative = less viability, actives largely listed as cytotoxic. actives 1.6% (n = 360,000);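 note: NT is the 2HG producing partner of a matched IDH1 knockdown line; potency is the fitted concentration of half-maximal effect; 0% = DMSO-treated cells and -100% = media-only wells without cells; nearly all actives have a fitted effect of over 55% in size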
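Fibrosarcoma NT cells, 750 per well in 5% FBS RPMI, were exposed to compound for 48 hours. Viability: CellTiter-Glo luminescence.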
KB-3-1 cytotox: qHTS assay for MDR1-selective chemotherapeutics: Primary screen using the parental adenocarcinoma cell KB-3-1; KB-3-1 viability, CellTiter-Glo ATP luminescence, 72 h; Potency, µM (series often up to 46.1 µM), hits mostly cytotoxic; actives 1.4% (n = 400,000); AID 1347075, 2019; note: potency is the fitted concentration of half-maximal effect; nearly all actives have a fitted effect of over 60% in size
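Cytotoxicity in the drug-sensitive parental line KB-3-1 was scored as loss of CellTiter-Glo luminescence following 72 h incubation with compound. Values come from curve fitting of normalized concentration-response data.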
KB-V1 MDR tox: qHTS assay for MDR1-selective chemotherapeutics: Primary screen using the drug-selected MDR subline cells KB-V1; KB-V1 MDR cells viability, CellTiter-Glo, 72 h; Potency, µM (doses to about 46.1 µM), actives largely listed as cytotoxic; actives 3.4% (n = 400,000); note: potency is the fitted concentration of half-maximal effect; nearly all actives have a fitted effect of over 60% in size
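KB-V1 cells (P-gp-expressing MDR subline of KB-3-1) in phenol-red-free DMEM with 10% FBS were exposed to library compounds over a concentration series for 72 h at 37 degrees C. Viability read by CellTiter-Glo luminescence; concentration-effect curves fitted after normalization.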
Numbers without * were called inactive; i = inactive; ? = inconclusive; · = not tested or not shown; [ ] = another dose, or the depositor's remark. Unless noted, calls come from the whole dose curve; as a rule, active = well fitted curve in the direction sought with a large enough effect; inconclusive = small, poorly fitted or top-dose-only effect, or another doubt; inactive = no such curve, though single readings can be large; an effect the other way counts as inactive or inconclusive. Unless noted, % is set by controls: 0 for no effect and ±100 for the full control effect.

SMILES	HT1080 IDH1KD tx	IL1B secr inh	HT1080-NT tox	KB-3-1 cytotox	KB-V1 MDR tox
O=C(c1ccccc1)N1CCN(Cc2c[nH]c3ccccc23)CC1	-0.6%	-83.4*	3.0%	i	i
OCC1OC(n2cnc3c(=S)nc[nH]c32)CC1O (stereo not drawn)	?	14.7	-17.8%	?	?
O=c1c2ccccc2nnn1CSc1ccc2ccccc2n1	18.0%	-28.2	8.4%	i	23.1µM*
CCOC(=O)Cn1c(=O)oc2cc(S(=O)(=O)N3CCN(c4ccccc4OC)CC3)ccc21	·	·	·	i	?
CC(=O)Nc1cccc(-c2cnc(N)c(C(=O)c3cccnc3)n2)c1	-24.6%	-98.7*	-24.2%	?	i
COc1ccc(S(=O)(=O)N2CCCCC2)cc1NC(=O)c1ccc(Cl)nc1	1.9%	-2.9	0.0%	·	·
CN1CCN(C(c2cccc(C(F)(F)F)c2)c2nnnn2Cc2ccccc2)CC1 (stereo not drawn)	?	-54.2*	?	i	i
COc1ccc(CNC(=O)CSc2ccc(Br)cc2)cc1OC	-1.8%	0.0	1.9%	i	i
O=C(Nc1cc2c(cc1C(=O)c1ccccc1Br)OCCO2)c1cccc(Cl)c1	·	·	·	i	i
CC1CCN(Cc2c(C(=O)N/N=C/c3cc(Br)ccc3O)nnn2-c2nonc2N)CC1	2.31µM*	109.9	3.66µM*	?	?
CCC(C)C(=O)Nc1nc(C)c(-c2csc(Nc3ccc(Cl)cc3)n2)s1 (stereo not drawn)	-9.3%	-0.9	-1.9%	6.51µM*	i
COC(=O)[C@]12CCCCC=C1N(Cc1ccc3c(c1)OCO3)C(=O)[C@H](CC(=O)NCc1ccc(C)o1)C2	1.3%	-13.6	-4.4%	i	i
CC(=O)c1cccc(NC(=O)Cn2cc(C(=O)c3cccc(Cl)c3)c(=O)c3ccc(C)nc32)c1	·	·	·	i	i
Fc1ccc(/C=C2\CCCC3=C2Nc2ncnn2C3c2ccc(F)cc2)cc1 (stereo not drawn)	6.51µM*	-122.4*	7.31µM*	20.6µM*	?
Clc1ccc(CN2C3=NCCN3c3ccccc32)cc1Cl	?	·	?	i	20.6µM*
O=C(NCC1CCOCC1)c1ccc(-c2ccc(F)c(F)c2)c2ccoc12	?	-92.3*	-16.4%	i	i
CCn1c(-c2ccccc2)csc1=Nc1ccc(O)cc1	-14.9%	-95.4*	-6.4%	i	i
Cc1cc(C)cc(NC(=O)C[n+]2ccccc2)c1	-5.7%	3.1	-2.2%	i	i
N#Cc1ccc(CN2CCN(C(=O)c3ccccc3)CC2)c(Cl)c1	12.8%	-6.2	0.6%	i	20.6µM*
CCN(CC(=O)NC(C)(C)C)C(=O)COc1c(Cl)cc(Cl)c2ccc(C)nc12	-23.9%	0.0	6.2%	i	?
COc1ccc(NC(=O)CCCNC(=O)Cn2cnc3sc4c(c3c2=O)CCCC4)c(OC)c1	-1.7%	-15.2	-8.6%	i	20.6µM*
CO[C@H]1CN(C)C(=O)c2ccc(NC(=O)C3CCC3)cc2OC[C@H](C)N(Cc2ccc(F)cc2)C[C@@H]1C	-0.7%	-69.9*	1.1%	?	i
COc1ccc(C2=NCCn3nc4cc(OC)ccc4c32)cc1	-7.1%	-2.3	-4.1%	i	i
C/C(=N/NC(=O)c1nnn(-c2nonc2N)c1-c1ccccc1)c1ccc2c(c1)OCO2	-11.6%	-86.4*	-3.7%	i	i
CC1CCC2C(=O)N(c3ccc(C(=O)Oc4cccc5cccnc45)cc3)C(=O)C2C1 (stereo not drawn)	?	-85.6*	?	i	i
SMILES	HT1080 IDH1KD tx	IL1B secr inh	HT1080-NT tox	KB-3-1 cytotox	KB-V1 MDR tox
O=[N+]([O-])c1ccc(N2CCCCC2)cc1SCCO	0.7%	14.1	16.0%	i	i
N=c1n(Cc2ccccc2)c2ccccc2n1CC(O)c1ccco1 (stereo not drawn)	-3.5%	-22.0	-21.9%	?	i
CC(=O)Nc1ccc(-c2ccnc3c2CC(C)(C(=O)NCC2CC2)O3)cc1 (stereo not drawn)	13.4%	17.7	18.1%	i	i
CC(NC(=O)c1ccc(NC(=O)c2nsc3ccccc23)cc1)c1ccccc1 (stereo not drawn)	·	·	·	i	i
Cc1[nH]c(C)c(C(=O)/C=C/c2ccc([N+](=O)[O-])cc2)c1C	11.6µM*	-97.4*	?	?	i
O=C(Nc1ccccc1C(=O)NCc1ccc(Cl)cc1)c1ccco1	-11.6%	-12.3	-8.3%	i	8.2µM*
C[C@@H]1CN(S(=O)C(C)(C)C)[C@@H](CCO)/C1=C\CCO (stereo partly drawn)	8.7%	16.8	4.7%	i	i
O=C(Nc1cnccn1)Nc1cccc(Cl)c1Cl	22.1%	0.7	17.4%	?	11.6µM*
CCCCn1c(N)c(N(CCC(C)C)C(=O)CCCc2nc3ccccc3s2)c(=O)[nH]c1=O	19.5%	2.2	13.5%	i	i
COc1cc(SC)ccc1C(=O)Nc1ccc(Br)cn1	19.7%	-9.8	26.9%	?	18.4µM*
COc1ccc(-c2ccc3c(c2)c(Sc2ccccc2)c(-c2ccccc2)n3C)cc1	17.8%	21.7	20.1%	i	?
O=C(Nc1nccs1)c1ccc(COc2ccccc2Br)o1	?	-24.3	10µM*	?	14.6µM*
CCOC(=O)c1sc2nc(CC(=O)OC)nc(NCCN(CC)CC)c2c1C	-10.6%	0.0	-4.3%	i	9.2µM*
COc1ccc(C2NC(C(=O)O)Cc3c2[nH]c2ccccc32)cc1CN1CCN(c2ccc(F)cc2)CC1 (stereo not drawn)	-0.1%	19.2	-4.8%	i	i
COc1ccccc1NC(=O)CN(c1ccccc1)S(=O)(=O)c1ccccc1	-16.1%	0.0	-2.2%	i	?
Cc1[nH]n(-c2cccc3ccccc23)c(=O)c1C=Nc1ccc2[nH]c(=O)[nH]c2c1	9.7%	22.3	13.4%	i	i
Cc1ccc(-n2[nH]c(C)c(/C=N/c3ccccn3)c2=O)cc1	?	35.8	7.08µM*	?	i
